High-throughput results (PubChem)
In the library only some 19% were active in any assay of this set; here they are far more common.
DT40 TDP1 CPT: DT40-hTDP1 cell growth loss with CPT | actives 12% (n = 420,000) | Potency, µM (doses to about 46.2 µM), most hits filed as inhibitors | chicken DT40 Tdp1-/-;hTDP1 cells + 20 nM CPT, ATP luminescence, 48 h; also: nearly all actives have a fitted effect of over 55% in size
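Cell growth measured by CellTiter-Glo luminescence after a minimum 48 h, 37 C compound exposure with 20 nM CPT in Tdp1-knockout DT40 cells stably expressing hTDP1, seeded 400/well; qHTS titration format.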
ELG1 DNA repair: blocks ELG1-dependent DNA repair in HEK293T cells; HEK293T ELG1-luciferase reporter, luminescence, 16 h; DNA damage induced by 5-fluorouridine; Potency, µM (titrated, usually from 46.1 µM), actives largely listed as inhibitors; actives 2.3% (n = 330,000); AID 504467; also: nearly all actives have a fitted effect of over 55% in size
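Luminescence from the luciferase reporter, measured 30 min after ONE-Glo reagent at room temperature, was the read-out. Beforehand, 2,000 cells per well were exposed for 16 hr at 37 °C to 5-fluorouridine together with compound or vehicle.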
IL-1B inflam inh: blocks inflammasome-driven IL-1 beta release. activity change, % at 57.5 µM. AID 743279. THP-1 LPS/ATP IL-1B secretion, AlphaLISA, 16 h; active compounds read low. actives 4.7% (n = 360,000); in the data active = activity change below about -50%; inconclusive = mostly about -30% to -49%
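Secreted IL-1B measured by AlphaLISA bead assay after 16 h compound exposure of THP-1 cells; compounds (final up to 57.5 uM) added 1 h before LPS (250 ng/mL) and ATP (1.25 mM) stimulation; lower signal means less secretion.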
TDP1 block: blocks human tyrosyl-DNA phosphodiesterase 1 | recombinant TDP1, AlphaScreen DNA substrate cleavage | Potency, µM (titrated, usually from 130 µM), usual class: inhibitors | actives 0.28% (n = 350,000) | AID 485290; also: nearly all actives have a fitted effect of over 40% in size
Target sequence (Q9NUW8 whole entry, looked up): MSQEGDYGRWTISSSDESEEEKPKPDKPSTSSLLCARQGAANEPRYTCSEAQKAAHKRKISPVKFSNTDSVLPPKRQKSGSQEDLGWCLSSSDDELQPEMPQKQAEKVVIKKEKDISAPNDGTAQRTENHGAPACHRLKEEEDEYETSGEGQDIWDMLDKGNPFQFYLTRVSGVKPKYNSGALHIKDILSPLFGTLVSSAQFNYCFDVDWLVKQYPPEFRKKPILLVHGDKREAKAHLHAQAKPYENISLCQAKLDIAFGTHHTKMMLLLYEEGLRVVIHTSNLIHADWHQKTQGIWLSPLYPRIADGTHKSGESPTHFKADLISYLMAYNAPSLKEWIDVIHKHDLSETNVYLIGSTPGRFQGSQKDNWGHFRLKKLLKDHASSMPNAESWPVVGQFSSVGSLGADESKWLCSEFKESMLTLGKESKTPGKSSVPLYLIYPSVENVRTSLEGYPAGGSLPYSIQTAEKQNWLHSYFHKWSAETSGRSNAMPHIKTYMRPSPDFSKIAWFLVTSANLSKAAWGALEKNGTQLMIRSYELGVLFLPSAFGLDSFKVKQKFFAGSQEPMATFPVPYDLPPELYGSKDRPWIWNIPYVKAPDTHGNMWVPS
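Steps: enzyme plus compound, 15 min RT; add biotin/phosphotyrosine-FITC oligonucleotide (15 nM final), react 5 min; add donor/acceptor beads (10 ug/ml final), 10 min; read AlphaScreen. Tdp1 at 1 nM final.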
Giardia killer: kills Giardia lamblia; Giardia lamblia trophozoite viability; actives 0.15% (n = 340,000); activity change, % at 7.66 µM, hits read low; AID 540267; in the data active = activity change below about -80%; inconclusive = between about -30% and that limit;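 also: parasites exposed to compound for two days anaerobically before the ATP read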
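Media and compound were dispensed first, then trophozoites at 100 cells/well; plates sat 48 hrs at 37 deg C without oxygen before ATP luminescence reagent was added and read after 15-30 min at room temperature.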
DT40 TDP1 no CPT: qHTS for Inhibitors of human tyrosyl-DNA phosphodiesterase 1 (TDP1): qHTS in cells in absence of CPT; DT40 Tdp1-/- hTDP1 cells, no CPT, ATP luminescence, 48 h; Potency, µM (series often up to 46.2 µM), most hits filed as inhibitors; actives 15% (n = 420,000); AID 686978, 2013; also: nearly all actives have a fitted effect of over 55% in size
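Compound effects on proliferation are scored in DT40 Tdp1-/-;hTDP1 cells in the absence of CPT. ATP levels (CellTiter-Glo luminescence) are recorded after a ≥48 hr, 37 °C incubation.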
Of the large screens only hits and unclear results are named; the others gave an inactive call. Unless noted, calls follow the shape of the dose curve; as a rule, active = well fitted curve in the direction sought with a large enough effect; inconclusive = small, poorly fitted or top-dose-only effect, or another doubt; inactive = no such curve, though single readings can be large; an effect the other way counts as inactive or inconclusive.

COc1cc(C)c(Br)cc1S(=O)(=O)NCc1ccccc1	none
COc1ccc(CCNC(=O)c2ccc(N(C)S(=O)(=O)c3ccc(C)cc3)cc2)cc1	DT40 TDP1 CPT inconclusive, ELG1 DNA repair inconclusive, DT40 TDP1 no CPT 16.4µM
Cc1ccccc1OCc1nc2c3cnn(-c4cccc(F)c4)c3ncn2n1	DT40 TDP1 CPT inconclusive, DT40 TDP1 no CPT inconclusive (no result: ELG1 DNA repair, IL-1B inflam inh, Giardia killer)
Cc1cc(Cl)ccc1OCC(=O)N1CCOc2ccc(CN3C[C@@H](C)O[C@@H](C)C3)cc2C1	DT40 TDP1 no CPT inconclusive (no result: ELG1 DNA repair, IL-1B inflam inh, TDP1 block, Giardia killer)
COc1ccc(NC2C=CS(=O)(=O)C2)c(OC)c1 (centres undefined)	IL-1B inflam inh -61.0
CCOC(=O)N1CCC(NC(=O)c2ccc3c(c2)sc2nc(-c4ccccc4)cn23)CC1	DT40 TDP1 CPT 14.6µM, DT40 TDP1 no CPT 9.2µM
c1cnc(N2CCN(Cc3c[nH]c4ccccc34)CC2)nc1	DT40 TDP1 CPT 1.8µM, IL-1B inflam inh inconclusive, DT40 TDP1 no CPT 2.1µM
CCOC(=O)c1c(-c2ccc(OC)cc2)csc1/N=C/N(C)C	DT40 TDP1 no CPT 26µM
CC(C)c1ccc(CNc2ccc([N+](=O)[O-])cn2)cc1	ELG1 DNA repair inconclusive, IL-1B inflam inh inconclusive, DT40 TDP1 no CPT inconclusive
Cc1[nH]n(-c2ccccc2)c(=O)c1/C=N/NC(=O)c1cccc([N+](=O)[O-])c1	DT40 TDP1 CPT 0.26µM, DT40 TDP1 no CPT 0.65µM
CCc1ccc(OCC(=O)Nc2ccc(-c3nc4ncccc4o3)cc2)cc1	none (no result: ELG1 DNA repair, IL-1B inflam inh, Giardia killer)
NCC1CCN(c2nc3ccccc3c3c2CCCC3)CC1	DT40 TDP1 CPT 20.6µM, IL-1B inflam inh -94.8, DT40 TDP1 no CPT 11.6µM (no result: ELG1 DNA repair, TDP1 block)
COC(=O)C/C=C/[C@@H](C)[C@H](NC(=O)OCC(Cl)(Cl)Cl)c1ccc2ccccc2c1	none (no result: DT40 TDP1 CPT, ELG1 DNA repair, IL-1B inflam inh, Giardia killer, DT40 TDP1 no CPT)
c1ccc(-c2ccc(CNC3CC3)cc2)cc1	DT40 TDP1 CPT inconclusive, IL-1B inflam inh -87.3 (no result: TDP1 block)
C=CCSc1nccc(-c2nn(-c3ccc(C)cc3)ccc2=O)n1	DT40 TDP1 CPT 7.3µM, ELG1 DNA repair 7.3µM, DT40 TDP1 no CPT 5.8µM
CCOc1ccc2[nH]cc(S(=O)(=O)c3ccc(Cl)cc3)c(=O)c2c1	DT40 TDP1 CPT 9.2µM, ELG1 DNA repair inconclusive, DT40 TDP1 no CPT 9.2µM (no result: TDP1 block)
COc1cccc(-c2cc(C(=O)Nc3ccc(N(C)C(C)=O)cc3)c3cc(Br)ccc3n2)c1	DT40 TDP1 CPT 1.8µM, DT40 TDP1 no CPT 1.8µM (no result: ELG1 DNA repair, TDP1 block)
O=C(COc1ccccc1)Nc1cc(S(=O)(=O)N2CCOCC2)ccc1N1CCCC1	none
COC(=O)C(NC(=O)CCc1c(C)nc2c(c(C)nn2-c2ccccc2)c1C)C(C)C (centres undefined)	DT40 TDP1 CPT 16.4µM, DT40 TDP1 no CPT 16.4µM
CCNC(=O)c1c(NC(=O)c2cc(=O)c3ccc(C)c(C)c3o2)sc2c1CCCC2	none (no result: ELG1 DNA repair, IL-1B inflam inh, Giardia killer)
Cc1[nH]n(-c2cccc3ccccc23)c(=O)c1/C=N/NC(=O)c1cccc([N+](=O)[O-])c1	DT40 TDP1 CPT 2.1µM, ELG1 DNA repair inconclusive, DT40 TDP1 no CPT 1.3µM
COc1ccc(CNC(=O)CCS(=O)(=O)c2ccc3c(c2)CC(C)N3C(=O)C2CC2)cc1 (centres undefined)	DT40 TDP1 CPT 15µM, ELG1 DNA repair inconclusive, DT40 TDP1 no CPT 3.7µM
CCC1(C)Cc2ccccc2/C(=C/C(=O)N2CCCCC2)N1 (centres undefined)	DT40 TDP1 CPT 18µM, DT40 TDP1 no CPT 21µM
CCOC(=O)N1CCC(NC(=O)c2ccc3snnc3c2)CC1	none
COc1ccc(-n2c(O)c(/C=N/n3cnnc3)c3ccccc3c2=O)cc1	none
O=C(c1cccc(S(=O)(=O)N2CCN(c3ccc(F)cc3)CC2)c1)N1CCCC1	DT40 TDP1 CPT inconclusive, DT40 TDP1 no CPT inconclusive
